# Compound activity (PubChem)
# A selection: hits, their analogues and other compounds. The true share with any hit is near 21%.
# HCMV antiviral: blocks human cytomegalovirus replication. HFF cells, HCMV-luciferase reporter, 72 h; hits give low values. activity change, negative = inhibition, % at 57.5 µM. 4.5% of 410,000 active; in the data active = activity change below about -60%; inconclusive = no clear call, values can overlap the other calls; inactive = above about -39%
#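 Steps: HFFs plated, 16 h 37C; compounds added; HCMV-luciferase added to MOI 1 PFU/cell; 72 h 37C; OneGlo reagent, 5 min room temperature; luminescence read, normalized to controls.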
# Pf growth 48h: P. falciparum growth inhibition at 48 hours (one generation); Potency, µM (highest dose often 28.7 µM), actives largely listed as inhibitors; 5.9% of 310,000 active; P. falciparum luciferase growth in erythrocytes, 48 h; AID 504832
#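 In quantitative HTS format, infected erythrocytes bearing luciferase-reporter parasites were treated for a single generation at 37 C. Luminescence after adding detection reagent served as the growth measure.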
# Pf growth 96h: inhibits malaria parasite growth, 96 h; P. falciparum luciferase reporter growth, 96 h; Potency, µM (top dose mostly 28.7 µM), most hits filed as inhibitors; 6.9% of 320,000 active; AID 504834
#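 Parasite growth measured via integrated firefly luciferase reporter in P. falciparum. Infected erythrocytes at 2% hematocrit, 0.05% parasitemia final were treated 96 hours at 37 C under 5% CO2, and luminescence was read.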
# Shiga toxin inh: inhibitors of Shiga toxin in Vero cells; Vero cells, Shiga toxin protein synthesis inhibition reporter; inhibition, % at 38.7 µM; 9.2% of 290,000 active; AID 2315; in the data active = inhibition mostly above about 28%, no sharp cut-off; inactive = mostly below about 43%
# HCV inh: HCV inhibition. Huh7.5.1 HCVcc-Cre infection, luciferase reporter, 44 h. Potency, µM (highest dose often 41.8 µM), hits mostly inhibitors. 3.4% of 340,000 active
#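 Infectious HCVcc-Cre (~0.5 moi) was added to cells just after compound, with cells seeded 4 h earlier at 1,000 per well. Luciferase activity after 44 h culture reported infection; substrate was incubated 15 min at room temperature before reading.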
# Cycloheximide cs: counter-screen for Shiga toxin inhibitors: cycloheximide protein synthesis inhibition. cell reporter, cycloheximide protein synthesis inhibition counterscreen. 12% of 300,000 active. AID 2314. max response, %; in the data active = max response mostly above about 13%, no sharp cut-off; inactive = mostly below about 14%; also: read at 38.3 µM for the half of the compounds with a filed dose
# Hits are given with their value; i = inactive; ? = inconclusive; nt = no result shown. Unless noted, calls follow the shape of the dose curve; as a rule, active = well fitted inhibition curve with a large enough effect; inconclusive = small, poorly fitted or top-dose-only effect, or another doubt; inactive = no such curve, though single readings can be large or run the other way.
SMILES,HCMV antiviral,Pf growth 48h,Pf growth 96h,Shiga toxin inh,HCV inh,Cycloheximide cs
COc1ccc(N2C(=O)N(Cc3ccc(C)cc3)c3ccccc3S2(=O)=O)cc1,i,?,?,i,i,i
CCOC(=O)c1c(C)[nH]c(N=Nc2cccc(OC)c2)c1C,i,i,i,154,?,58
COc1cc(C2Nc3ccccc3C(=O)N2c2ccccc2)ccc1O (stereo not drawn),i,i,nt,123,i,47
O=C(c1cc(COc2ccc3ncccc3c2)on1)N1CCCC1,?,i,?,39.6,7.08µM,32.9
O=C(O)c1ccc(-c2nnc(-c3cccc(Br)c3)o2)cc1,i,i,i,35.4,i,19.9
CN(CC(=O)NCCN1CCN(c2ccccc2)CC1)S(=O)(=O)c1ccc2c(c1)CCC(=O)N2,i,nt,4.7µM,i,i,i
O=C(c1ccc2c(=O)n3c(nc2c1)CCCCC3)N1CCN(C(c2ccccc2)c2ccccc2)CC1,-65.5,nt,1.85µM,i,?,i
O=C(O)CN1C(=O)/C(=C\c2cc(Br)ccc2OCc2ccccc2Cl)SC1=S,i,i,i,77,i,42
Cc1ccccc1C(=O)N(Cc1cccs1)C1CCS(=O)(=O)C1 (stereo not drawn),-84.1,i,i,i,i,i
COc1ccc(NC(=O)C(CC(=O)O)Cc2ccc(Cl)cc2)cc1 (stereo not drawn),i,i,i,nt,i,i
O=c1oc2ccc(Cl)cc2nc1/C=C(\O)c1cccs1,i,?,i,56,i,62
C#CCOCCOCCOCCNc1nc(N2CCN(C(=O)C(Cc3ccc(O)cc3)n3cc(C(N)CC(C)C)nn3)CC2)nc(N2CCN(C(=O)C(Cc3cc4ccccc4[nH]3)n3cc(C(N)C(C)CC)nn3)CC2)n1 (stereo not drawn),nt,?,?,i,nt,i
CCOC(=O)C1=C(COC(=O)/C=C/c2ccccc2Cl)NC(=O)NC1C (stereo not drawn),i,i,i,56,i,49
COc1ccc(-c2nc(-c3cccnc3)no2)cc1OC,i,i,i,46.9,i,39.1
CCCCNC(=S)N/N=C/c1cc(C)ccc1C,i,?,?,i,i,i
COc1cc(/C=N/NC(=O)CCC(=O)Nc2ccc(Br)cc2)ccc1O,i,i,i,i,i,i
COc1ccc(-c2c3c(cc4ncn(Cc5ccccc5)c24)COC3=O)cc1,?,?,i,nt,?,nt
CC1CN(C(=O)COC(=O)c2ccc(N(C)C)cc2)CC(C)O1 (stereo not drawn),i,i,i,i,i,i
COc1cc(NS(=O)(=O)c2csc(C(N)=O)c2)cc(OC)c1,i,i,i,i,i,i
Nc1ccc(C(=O)OCC(=O)N2CCOCC2)cc1[N+](=O)[O-],i,i,i,56.9,i,30.9
O=C(c1cc(-c2ccccc2)on1)N1CCCc2ccccc21,i,?,i,61,i,50
Cc1ccc(NC(=O)C(=O)NCC(c2ccc3c(c2)OCO3)N2CCN(C)CC2)c(C)c1 (stereo not drawn),i,nt,nt,nt,nt,nt
Cc1cccc(NCc2ccccc2O)c1C,i,?,i,i,i,i
CC(=C1SC(=S)NC1=O)c1ccc(Cl)c(O)c1,i,nt,nt,nt,nt,nt
CC[C@@]1(C(=O)OC)N[C@H](CN(C)S(=O)(=O)c2ccccc2)[C@@H]2C(=O)N(C)C(=O)[C@@H]21,i,nt,nt,nt,i,nt
SMILES,HCMV antiviral,Pf growth 48h,Pf growth 96h,Shiga toxin inh,HCV inh,Cycloheximide cs
O=c1c(-c2ccccc2)c(O)c2ccccc2n1-c1ccccc1,-63.8,i,i,i,i,i
C=CC[C@H]1C=C[C@@H](C(C(=O)OC)C(=O)OC)CN1C(C)=O,i,nt,nt,nt,i,nt
CC(NC(=O)/C(C#N)=C/c1ccc([N+](=O)[O-])o1)c1ccccc1 (stereo not drawn),-101.4,i,i,i,?,i
CC(C)Cn1c(N)c(C(=O)CSc2n[nH]c(N)n2)c(=O)n(C)c1=O,i,i,i,nt,i,nt
COCCNc1oc(-c2ccccc2Cl)nc1C#N,i,nt,i,i,i,i
NC1=NC[C@@H](Cc2ccc(O)cc2)N1CCc1cccc(F)c1,i,10µM,1.9µM,i,i,i
O=C(Nc1ccccc1)[C@H]1[C@H](CO)[C@H]2Cn3c(cccc3=O)[C@H]2N1C(=O)C1CC1,i,nt,nt,nt,nt,nt
